The panel holds about 79,000 compounds, 15% with a hit somewhere; the sample as a whole holds those more often. Activity calls are given as the source filed them. Rule as the data show it: active = growth inhibition above about 70%; inactive = the rest.
Key:
[1] = NCI Yeast Anticancer Drug Screen. Data for the rad50 strain (AID 155);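 also: 0% = growth of vehicle-only cultures of the same strain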; settings: S. cerevisiae rad50 strain growth inhibition; at 50.0 µM; active compounds read high
How it was run: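 Genetically altered yeast (DNA repair pathway); compound treatment; growth inhibition vs vehicle ctrl.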

[2] = NCI Yeast Anticancer Drug Screen. Data for the mec2-1 strain (AID 157); settings: S. cerevisiae mec2-1 strain, at 50.0 µM, active compounds read high
How it was run: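 Compounds were applied to mec2-1 yeast cells. Their growth was then compared with that of vehicle-treated cultures to give growth inhibition.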

[3] = NCI Yeast Anticancer Drug Screen. Data for the sgs1 mgt1 strain (AID 161);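 also: 0% = growth of cultures given vehicle only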; settings: S. cerevisiae sgs1 mgt1 strain, at 50.0 µM, active compounds read high
How it was run: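 Growth of a repair-deficient yeast mutant was monitored after compound treatment and expressed as inhibition relative to vehicle-treated cultures.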

[4] = NCI Yeast Anticancer Drug Screen. Data for the cln2 rad14 strain (AID 165);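 also: 0% = growth equal to vehicle treated cultures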; settings: S. cerevisiae cln2 rad14 strain, at 50.0 µM, active compounds read high
How it was run: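 Strain: cln2 rad14 yeast, altered in cell cycle control and DNA damage repair. Read-out: growth inhibition vs vehicle.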

[5] = NCI Yeast Anticancer Drug Screen. Data for the bub3 strain (AID 167); settings: S. cerevisiae bub3 mutant strain, at 50.0 µM, active compounds read high
How it was run: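 Yeast carrying a defined mutation is treated with each compound, and growth is compared with that of vehicle-exposed cells to give inhibition.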

[6] = NCI Yeast Anticancer Drug Screen. Data for the mlh1 rad18 strain (AID 175); settings: S. cerevisiae mlh1 rad18 strain growth inhibition; at 50.0 µM; active compounds read high
How it was run: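 A repair-deficient yeast strain is exposed to test compound, and growth is scored relative to vehicle-treated controls.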

Measured: growth inhibition

Cc1cn(C2CC3[O][Sn]([c]4ccccc4)([c]4ccccc4)[O]CC3O2)c(=O)[nH]c1=O (stereo not drawn)
inactive: [1] 8.65% | [2] 35.8% | [3] 16.6% | [4] 7.6% | [5] 13.2% | [6] 47%

O=NN(CCCl)C(=O)NC1CCC(CC(=O)O)CC1 (stereo not drawn)
inactive: [1] 19.1% | [2] 6.1% | [3] -9.25% | [4] -8.7% | [5] 2.9% | [6] -6.85%

CCC1(C2C=COC=C2)NC(=O)NC1=O (stereo not drawn)
inactive: [1] -14.1% | [2] 3.8% | [3] -8.35% | [4] 6.45% | [5] -4.75% | [6] -2%

NNS(=O)(=O)c1ccc(N)cc1
inactive: [1] 5.6% | [2] 1.3% | [3] -5.4% | [4] -35% | [5] 18.8% | [6] 5.15%

Cc1ccc(C2C3CCC(=O)C=C3CN2C=O)cc1O (stereo not drawn)
inactive: [1] 10.2% | [2] 8.4% | [3] -3.2% | [4] -44.6% | [5] -2.6% | [6] 12.8%

Nc1ccc(C(=O)Nc2ccc3c(ccc4ccccc43)c2)cc1
inactive: [1] -5.8% | [2] 2.35% | [3] 13.8% | [4] 1.75% | [5] -12.9% | [6] 2.35%

O=C(OC1COC(n2c(=O)oc3ccc(Cl)cc32)C(OC(=O)c2ccccc2)C1OC(=O)c1ccccc1)c1ccccc1 (stereo not drawn)
inactive: [1] 8% | [2] 2.5% | [3] 6.8% | [4] -13.2% | [5] -1.1% | [6] 10.7%

Nc1c(Br)c(Br)cc2c1-c1ccc(Br)cc1C2
inactive: [1] 8.2% | [2] 3.75% | [3] -2.65% | [4] 8.75% | [5] 7.9% | [6] -4.7%

CC(=O)Nc1nc(C)c(CC/C=C/c2ccc([N+](=O)[O-])cc2)c(=O)[nH]1
inactive: [1] 4.75% | [2] 32.6% | [3] -3.8% | [4] 2.95% | [5] -8.15% | [6] -6.1%

O=c1[nH]nnc2cc(Cl)ccc12
inactive: [1] 0% | [2] 6.15% | [3] -4.65% | [4] -12.2% | [5] 2% | [6] -1.3%

CC(=O)Oc1cccc(/C=C/C(=O)O)c1
inactive: [1] 19% | [2] 29.3% | [3] 22.9% | [4] 3.75% | [5] 39.6% | [6] 18.9%

Cc1ccc(OCc2ccccc2)n[n+]1[O-]
inactive: [1] -20.6% | [2] -16.8% | [3] -10.8% | [4] -9.85% | [5] -9.7% | [6] -3%

COc1cc(=O)cc2n(-c3cc(OC)c(O)c(OC)c3)c3ccccc3nc1-2
inactive: [1] 23.6% | [2] 0.1% | [3] 5.95% | [4] 6% | [5] -8.3% | [6] 23.5%

COC(=O)c1ccccc1N=NNc1ccc(C(F)(F)F)c([N+](=O)[O-])c1
inactive: [1] -10.4% | [2] -1.85% | [3] 16.1% | [4] -2.35% | [5] 9.95% | [6] -11.7%

Cc1cc(Cl)ccc1N=Cc1ccc(C=Nc2ccc(Cl)cc2C)cc1
inactive: [1] 14.2% | [2] 3.6% | [3] -5.05% | [4] -1.55% | [5] 10.8% | [6] -0.5%

O=C1C(c2ccccc2)=[N+]([O-])c2cc([N+](=O)[O-])ccc21
inactive: [1] -15.8% | [2] 5.65% | [3] 13.8% | [4] 23.2% | [5] 14.8% | [6] 36%

CN(C)c1ncnc2c1cnn2-c1ccccc1
inactive: [1] -4.45% | [2] -4.35% | [3] 0.2% | [4] -40.8% | [5] -0.25% | [6] -3.15%

CC(O)CCNC(c1ccccc1)C(O)c1ccccc1 (stereo not drawn)
inactive: [1] 3% | [2] -6.95% | [3] -2.85% | [4] -7.4% | [5] 14.6% | [6] -0.85%

CN/C=C(/OCc1ccccc1)c1ccc(O)c(O)c1
inactive: [1] 2.2% | [2] 0.9% | [3] 3.05% | [4] -6% | [5] -19.7% | [6] 19.2%

COc1ccc(/C=C/C(=O)O)cc1OC
inactive: [1] -1.65% | [2] -12% | [3] 11.7% | [4] -1% | [5] 12.3% | [6] -0.65%

CCOC(=O)Cn1c(=O)n(C)c(=O)c2[nH]cnc21
inactive: [1] 28.7% | [2] -27.1% | [3] 17.4% | [4] 15.1% | [5] 22.5% | [6] 28.5%

CC(=O)N[N+](C)(C)C
inactive: [1] -20% | [2] -39.2% | [3] 11.5% | [4] 4.05% | [5] 1.2% | [6] 7.9%

C[C@H](OCc1ccccc1)C(=O)N1CCS(=O)(=O)N2CCC[C@@H]2C1=O
inactive: [1] 5.05% | [2] -19.1% | [3] -18.2% | [4] 19.4% | [5] -5.9% | [6] -17.9%

N#CC(c1ccccc1)C1CCCCC1 (stereo not drawn)
inactive: [1] -8.65% | [2] -20% | [3] -4.95% | [4] -4.3% | [5] 6.1% | [6] 20.4%

COc1ncc(/C=C2\OC(=O)c3ccccc32)c(OC)n1
inactive: [1] 1.6% | [2] -16.1% | [3] 19.9% | [4] 2.6% | [5] 6.05% | [6] 16.9%

CCOc1ccc(/C=C\C(=O)O)cc1
inactive: [1] -1.9% | [2] -19.6% | [3] 8.5% | [4] -5.75% | [5] 1.25% | [6] 1.55%

CCOC(CCCl)c1ccccc1 (stereo not drawn)
inactive: [1] 2.45% | [2] -12.4% | [3] -39.5% | [4] 7.85% | [5] 11.1% | [6] -10.3%

CCCCNCCS
inactive: [1] 14.1% | [2] -14.6% | [3] 2.7% | [4] 6.9% | [5] -8.55% | [6] 8.5%

CS(=O)(=O)Oc1ccc2cc(Br)ccc2c1
inactive: [1] 13.6% | [2] -5.35% | [3] -0.3% | [4] 4.25% | [5] 31.4% | [6] 9.75%

Oc1ccccc1CN1CCOCC1 (tested in a mixture with another compound)
inactive: [1] -2.7% | [2] -7.05% | [3] 6.95% | [4] -46.2% | [5] 0.2% | [6] -6.25%

COC(=O)N/N=C/c1oc(-c2cccc([N+](=O)[O-])c2)c(-c2cccc([N+](=O)[O-])c2)c1[N+](=O)[O-]
inactive: [1] 19.4% | [2] 30.1% | [3] 16.5% | [4] 22.6% | [5] 21% | [6] 22.6%

ClCCCN1CCN(CCCCl)CC1
active: [1] 80.2% | [2] 70% | [3] 85% | [5] 80.5%
inactive: [4] 62.1% | [6] 7.75%

COc1ccc2c(c1)CC1c3[nH]c4ccccc4c3CCN1C2 (stereo not drawn)
inactive: [1] 52.7% | [2] 35.5% | [3] 52.9% | [4] 32.5% | [5] 19.1%
active: [6] 79%

O=S1C2CCC(Br)C1CCC2Br (stereo not drawn)
inactive: [1] 7.95% | [2] -6.15% | [3] 23.1% | [4] -5.35% | [5] 5.5% | [6] 12.4%

CNC(=S)N/N=C(C)\C=N/Nc1ccc(Br)cc1
inactive: [1] 46.4% | [2] 14.1% | [3] 34.7% | [4] -18.9% | [5] 21.2% | [6] 25.9%

Nc1nnc(-c2ccc(Nc3nc4ccccc4[nH]3)c([N+](=O)[O-])c2)s1
inactive: [1] 7% | [2] 1.4% | [3] 27.7% | [4] 15.3% | [5] 3.15% | [6] 14.1%

CC(=O)OC12CC3CCC4C(CCC5(C)C(C(C)CCCC(C)C)CCC45)C3(C)CC1O2 (stereo not drawn)
active: [1] 71%
inactive: [2] 48.4% | [3] 69.8% | [4] -1.2% | [5] 14.3% | [6] 42.2%

COc1cc(C2c3cc4c(cc3OC(N3CCNCC3)C2C)OCO4)cc(OC)c1OC (stereo not drawn)
inactive: [1] -17.5% | [2] -42.8% | [3] -27.8% | [4] -22.7% | [5] -3.6% | [6] -27.5%
